From PubChem BioAssay
Rows were chosen to be rich in hits. Some 11% of all compounds tested hit in one or more screens of this group.
HP1b binding inh: HP1-beta chromodomain-methylated histone interaction inhibition; P83916; AlphaScreen HP1-beta / biotin-H3K9me3 peptide binding; Potency, µM (doses to about 114 µM), for inactives: at the highest dose activity change, negative = inhibition, usual class: inhibitors; actives 0.56% (n = 390,000); AID 540317; also: potency is read from the fitted curve at half-maximal effect; nearly all actives have a fitted effect of over 70% in size
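AlphaScreen: HP1-beta (50 nM) preformed 30 min with biotin-H3(1-18)K9me3 peptide (50 nM) in PBS pH 7.4, 0.01% Tween-20. Compound added for 30 min at RT, then streptavidin donor/nickel chelate acceptor beads (10 ug/mL) for 30 min.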
BAZ2B block: BAZ2B (human) inhibition | actives 4.4% (n = 360,000) | AID 504333 | Potency, µM (highest dose often 114 µM), for the others: at the top dose activity change, negative = inhibition, actives largely listed as inhibitors | AlphaScreen BAZ2B-H3K14Ac peptide displacement | Q9UIF8; also: potency is read from the fitted curve at half-maximal effect; % is scaled to controls: 0 for no effect and ±100 for the full control effect; nearly all actives have a fitted effect of over 60% in size
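In this displacement format the biotinylated H3(5-23) peptide acetylated at Lys14 serves as ligand at 50 nM, with BAZ2B at 50 nM in PBS pH 7.4 containing 0.01% Tween-20. Donor and acceptor beads are 10 ug/mL final.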
JMJD2A Tudor inh: JMJD2A Tudor domain (human) inhibition. O75164. AlphaScreen JMJD2A-Tudor / H3K4me3 peptide binding. Potency, µM (doses to about 114 µM), for inactives: top-dose activity change, negative = inhibition, hits mostly inhibitors. actives 4.4% (n = 390,000). AID 504339; also: potency is read from the fitted curve at half-maximal effect; % is scaled to controls: 0 for no effect and ±100 for the full control effect; nearly all actives have a fitted effect of over 50% in size
PI5P4Ka inh: PI5P4K alpha (human) kinase inhibition | PI5P4Kalpha enzyme, ADP-Glo luminescence, 60 min; hits give low values | max response, % | actives 1.2% (n = 330,000) | P48426; active = max response of -50% or lower; inconclusive = between -30% and -50%; inactive = -30% or higher; also: value at the top dose of about 77 µM; % is scaled to controls: 0 for no effect and ±100 for the full control effect
Target sequence (P48426 whole entry, looked up): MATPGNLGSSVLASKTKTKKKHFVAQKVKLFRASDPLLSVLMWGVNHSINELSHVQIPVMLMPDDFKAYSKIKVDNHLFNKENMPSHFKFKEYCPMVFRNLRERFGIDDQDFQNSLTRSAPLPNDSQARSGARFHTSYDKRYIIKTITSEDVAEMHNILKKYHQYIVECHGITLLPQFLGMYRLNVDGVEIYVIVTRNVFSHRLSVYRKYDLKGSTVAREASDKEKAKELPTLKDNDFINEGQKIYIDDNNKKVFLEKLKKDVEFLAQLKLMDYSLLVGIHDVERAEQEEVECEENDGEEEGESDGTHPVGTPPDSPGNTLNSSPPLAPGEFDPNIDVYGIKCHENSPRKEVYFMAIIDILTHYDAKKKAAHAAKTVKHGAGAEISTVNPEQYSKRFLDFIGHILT
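Quantitative HTS of the MLSMR library against PI5P4Kalpha with substrate. ATP added last at 5 microM final; room temperature, 60 minutes. Remaining ATP depleted, ADP converted and read as luminescence.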
G9a block: G9a (human) methyltransferase inhibition. Q96KQ7. G9a H3K9 monomethylation, AlphaScreen, 2 h. Potency, µM (titrated, usually from 102 µM), for the others: at the highest dose activity, negative = inhibition, actives largely listed as inhibitors. actives 8.8% (n = 350,000); also: potency is read from the fitted curve at half-maximal effect; % is scaled to controls: 0 for no effect and ±100 for the full control effect; nearly all actives have a fitted effect of over 75% in size
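AlphaScreen read-out: biotin-H3K9 peptide (500 nM) methylation by 20 nM enzyme with 20 uM SAM, 2 h at room temperature after 15 min compound preincubation; anti-monomethyl H3K9 antibody plus donor/acceptor beads, 10 min dark.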
L3MBTL1 block: inhibitors of human L3MBTL1; Q9Y468; AlphaScreen L3MBTL1–H3K9me1 peptide binding; Potency, µM (top dose mostly 57.1 µM), for inactives: top-dose activity, negative = inhibition, actives largely listed as inhibitors; actives 0.66% (n = 230,000); also: potency is read from the fitted curve at half-maximal effect; % is scaled to controls: 0 for no effect and ±100 for the full control effect; nearly all actives have a fitted effect of over 60% in size
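AlphaScreen proximity signal between nickel-chelate acceptor and streptavidin donor beads (final 10 ug/mL) reports binding of 50 nM L3MBTL1 to 75 nM biotin-H3 K9me1 peptide; complex incubated with compounds 30 min at room temperature; cefsulodin titration as control.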
An asterisk follows results filed as active; ? = inconclusive; nt = no result shown; [ ] = remark or other dose. Unless noted, calls follow the shape of the dose curve; as a rule, active = well fitted inhibition curve with a large enough effect; inconclusive = small, poorly fitted or top-dose-only effect; inactive = no such curve, though single readings can be large or run the other way.

SMILES	HP1b binding inh	BAZ2B block	JMJD2A Tudor inh	PI5P4Ka inh	G9a block	L3MBTL1 block
Cc1ccc(CNC(=O)c2ccc3c(c2)nc(C)n3-c2cccc(F)c2)cc1	23%	-3%	-15%	nt	10%[59 µM]	nt
Cc1ccc(C)c(NC(=O)c2cc(S(=O)(=O)N3CCCCC3)ccc2N2CCOCC2)c1	33%	11%	-17%	1	19%[12.7 µM]	-1%
O=C(NCc1ccco1)c1ccc2c(=O)n(CC3CCCO3)c(=S)[nH]c2c1 (stereo not given)	45%	9%	-11%	-13	8.9µM*	-8%
COc1ccccc1CNc1nc(-c2ccco2)nn1S(=O)(=O)c1ccc2ccccc2c1	43%	?	-32%	nt	?	nt
CCCn1c(SCC(=O)c2cc(OC)ccc2OC)nnc1C(C)C	27%	14%	79µM*	-15	50µM*	1%
Cc1ccc(C(=O)c2sc(Nc3ccc(F)cc3)nc2N)c(C)c1	?	40µM*	79µM*	nt	?	nt
Cc1nc2ccccn2c1C(=O)N/N=C/c1cc(C)n(-c2ccc(Br)cc2)c1C	-40%	45µM*	?	nt	-23%[59 µM]	-8%
CCCOc1ccc(C2C(C(=O)c3cc4ccccc4o3)=C(O)C(=O)N2c2cc(C)on2)cc1OC (stereo not given)	19%	-8%	-33%	?	nt	nt
O=C(OCc1ccccc1)/C(=C(\O)c1ccccc1Br)c1ccc(-c2ccccc2)cn1	80%	56µM*	-8%	3	-4%[2.33 µM]	-1%
COc1cccc(CN2CCNC(=O)C2CC(=O)NC2CCCCC2)c1OC (stereo not given)	44%	-14%	-6%	-2	35µM*	nt
CCN1CCN(Cc2c(OC)ccc3ccccc23)CC1	25%	-10%	-14%	nt	-3%[12.7 µM]	0%
CCc1ccc(NCc2cc3cc4c(cc3n(CC(=O)Nc3cccc(OC)c3)c2=O)OCO4)cc1	0%	-27%	?	nt	?	nt
O=C(CCC1N=C2c3ccccc3N=C(SCc3ccc(Cl)cc3)N2C1=O)NC1CCCCC1 (stereo not given)	11%	-1%	-19%	nt	4%[59 µM]	nt
Cc1cc(C)cc(NC(=O)NCCn2nnc3cc(S(=O)(=O)N(C)C)ccc32)c1	19%	-12%	-7%	nt	0%[59 µM]	nt
CCOC(=O)n1cc(-c2cnc(CNC(=O)C(C)(c3ccccc3)c3ccccc3)o2)c2ccccc21	2%	-31%	?	2	45µM*	-8%
COc1ccc(CCNC(=O)Cn2cc(C(=O)c3ccccc3)c(=O)c3ccc(C)nc32)cc1OC	74%	30%[57.1 µM]	-7%	nt	1%[59 µM]	nt
O=C(CSc1nc(-c2ccccc2)nn1C(=O)c1ccccc1)Nc1cccc([N+](=O)[O-])c1	-1%	56µM*	?	nt	nt	-4%
O=C(O)c1cccc(Cn2c(Cl)c(/C=N/NC(=O)c3ccccc3)sc2=O)c1	41%	-29%	-2%	4	31%[0.501 µM]	-4%
Cc1cccn2c(=O)c(/C=C3\SC(=S)NC3=O)c(NCCCN3CCOCC3)nc12	20%	-37%	-16%	-11	13µM*	-4%
Cc1ccc(-c2c(C#N)c(N)nc3c2CCCCC3)o1	35%	3%	-14%	nt	79µM*	-6%
CC(=O)N1c2ccc(S(=O)(=O)N3CCCCC3)cc2CC1C(=O)NCc1ccc(N(C)C)cc1 (stereo not given)	-14%	-34%	28µM*	2	40µM*	nt
CCOC(=O)c1nn(-c2ccc(F)cc2)c2c1CC/C2=C/c1ccccc1	38%	-1%	-7%	-1	71µM*	10%
O=C(O)/C=C/C(=O)Nc1ccc(OC(F)(F)Cl)cc1	27%	-39%	0%	1	45µM*	-3%
O=c1cc[nH]c2c1ccc1cccnc12	56%	56µM*	-28%	-3	?	-8%
COc1ccc(-c2cc(C(=O)Nc3ccccc3)on2)cc1	44%	-15%	-9%	-1	9%	7%
CCc1ccc(NC(=O)CN2C(=O)CSc3ccc(S(=O)(=O)N(C)C)cc32)cc1	9%	-10%	-9%	nt	2%[59 µM]	nt
Cc1ccc(-c2c(C#N)c(N)nc3c2CCCCC3)cc1	39%	6%	-10%	nt	14%	nt
